Source: PubChem BioAssay (Sanford-Burnham Center for Chemical Genomics)
TIM10 inh = growth inhibitors of isogenic TIM10 control yeast, primary screen, counter-screen for tim10-1 yeast inhibitor project, luminescence, uHTS | S. cerevisiae TIM10 strain growth, BacTiter-Glo luminescence, 24 h | inhibition, % at 10 µM | actives 1.4% (n = 330,000) | AID 463195, 2010;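 active = inhibition of 40% or more at the single tested concentration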;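 also: wild-type TIM10 isogenic control strain grown at permissive 25 °C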
NALP1 yeast inh = NALP1 inflammasome inhibitors in reconstituted yeast, colorimetric, S. cerevisiae, triplicate retest; S. cerevisiae NALP1/ASC/caspase-1 growth, X-gal OD620, 72 h; inhibition, % at 10 µM; actives 0.61% (n = 280,000); AID 2071, 2009; in the data active = inhibition mostly above about 24%, no sharp cut-off; inactive = mostly below about 32%
tim10-1 inh = growth inhibitors of tim10-1 mutant yeast, primary screen, luminescence, uHTS. S. cerevisiae tim10-1 ts strain growth, BacTiter-Glo, 24 h. inhibition, % at 20 µM. actives 2.2% (n = 330,000). AID 463190, 2010;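 active = inhibition of at least 40%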;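 also: mutant grown at 25 °C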
NLRP3 yeast inh = NALP3 inflammasome inhibitors in reconstituted yeast, primary screen, luminescence, uHTS; Yeast reconstituted NLRP3/ASC/caspase-1, beta-gal luminescence, 24 h; inhibition, % at 10 µM; actives 0.39% (n = 330,000); AID 2825, 2010;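 active = inhibition of 50% or more; inactive = inhibition below 50%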
tim23-1 inh = growth inhibitors of tim23-1 mutant yeast, primary screen, luminescence, uHTS; inhibition, % at 20 µM; actives 1.3% (n = 330,000); AID 463212, 2010; S. cerevisiae tim23-1 growth, BacTiter-Glo luminescence, 24 h;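 active = growth inhibition of the mutant yeast at or above 50%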;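 also: temperature-sensitive mutant grown at 25 °C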
tim10-1 conf = growth inhibitors of tim10-1 mutant yeast, confirmation, single concentration, luminescence, S. cerevisiae; S. cerevisiae tim10-1 ts strain growth, BacTiter-Glo, 24 h; shares compounds with tim10-1 inh; actives 56% (n = 7,400); inhibition, % at 20 µM;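 active = inhibition of yeast growth at or above a set limit in either of two repeat tests at 20 µM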;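 also: tim10-1 mutant grown at permissive 25 °C to find synthetic lethal compounds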
Numbers stand for hits; 0 = inactive; - = no result shown; ! = repeats disagree. Most compounds without a hit are left out; they make up all but 4% or so of the library.

SMILES | TIM10 inh | NALP1 yeast inh | tim10-1 inh | NLRP3 yeast inh | tim23-1 inh | tim10-1 conf
CCOC(=O)C1(CCOc2ccccc2)CCN(Cc2ccccc2OC)CC1 | 0 | 0 | 0 | 0 | 0 | -
Cc1c(CCN)ccc2c1[nH]c1ccccc12 | 0 | 0 | 40.7 | 0 | 0 | 0
O=C1CC(N2CC=C(c3ccccc3)CC2)C(=O)N1c1ccc(F)cc1 (stereo not drawn) | 0 | 0 | 42.9 | 0 | 0 | 42.5
CC1(C)C(C(=O)N2CCN(c3ccc(Cl)cc3)CC2)C1(C)C | 0 | 0 | 0 | 0 | 0 | -
CN1C(=O)C(=Cc2sc(=O)n(-c3ccccc3)c2N(C)C)C(=O)N(C)C1=O | 0 | 0 | 0 | 0 | 0 | -
CN1CCN(c2c[nH]c(=O)[nH]c2=O)CC1 | 0 | 0 | 0 | 0 | 0 | -
CCOC(=O)c1c(-n2c(C)cc(/C=C3\C(=O)NC(=O)N(C)C3=O)c2C)sc2c1CCCC2 | 0 | 0 | 0 | 0 | 0 | -
CC(C)CNC(=O)c1c(N)n(Cc2ccc3c(c2)OCO3)c2nc3ccccc3nc12 | 0 | 0 | 43.5 | 0 | 0 | 0
NCCc1c(Cc2ccccc2)[nH]c2ccccc12 | 0 | - | 0 | 0 | 0 | -
c1ccc(CCn2nnnc2CN2CCC(n3nnc4ccccc43)CC2)cc1 | 0 | 0 | 0 | 0 | 0 | -
Oc1ccc(C2NCc3ccccc3-n3cccc32)cc1Cl (stereo not drawn) | 0 | 0 | 44.2! | 0 | 0 | 33.8
COC(=O)C1=C(c2c(C)noc2C)C[C@@H]2CC[C@H]1N2C(=O)NCCOc1ccccc1 | 0 | - | 0 | 0 | 0 | -
O[C@H]1C2CCC1C(N1CCCCC1)CC2 (stereo partly drawn) | 0 | 0 | 0 | 0 | 0 | -
O=C(c1ccc2c(c1)N(Cc1ccccc1)CCS2)N1CCC2(CC1)OCCO2 | 0 | 0 | 42.2 | 0 | 0 | 0
Oc1ccccc1-[n+]1c(-c2ccccc2)cc(-c2ccccc2)cc1-c1ccccc1 | 0 | - | 0 | 0 | 0 | -
Fc1ccc2c(c1)nnn2C1CCN(Cc2nnnn2CCc2ccccc2)CC1 | 0 | 0 | 40.5 | 0 | 0 | 0
C=CCN1C(=O)c2ccccc2Sc2ccc(C(=O)N3CCC4(CC3)OCCO4)cc21 | 0 | 0 | 0 | 0 | 0 | -
Cc1cc(/C=C2\C(=O)NC(=O)N(c3ccc(Cl)cc3)C2=O)c(C)n1-c1sc2c(c1C#N)CCCC2 | 0 | 0 | 41.1 | 0 | 0 | 0
CCOc1cc2c(cc1OCC)-n1cccc1C(c1ccc(OC(F)F)cc1)NC2 (stereo not drawn) | 0 | 0 | 0 | 0 | 0 | -
Cc1cccc(-c2nc3ccc(C(=O)N4CCC5(CC4)OCCO5)cc3nc2-c2cccc(C)c2)c1 | 0 | 0 | 40.3 | 0 | 0 | 0
COc1ccccc1OP(=O)(Nc1ccc(Br)cc1)Oc1ccccc1OC | 0 | 0 | 0 | 0 | 0 | -
O=[N+]([O-])c1ccc(Cl)c([N+](=O)[O-])c1 | 0 | - | 45.4 | 0 | 0 | 38.9
CCOC(=O)C1(CCc2ccccc2)CCN(Cc2cccc3c2OCO3)CC1 | 0 | 0 | 40.0 | 0 | 0 | 0
COC(=O)C1=C(c2cccc(C#N)c2)C[C@@H]2CC[C@H]1N2C(=O)N1CCC(C)CC1 | 0 | - | 0 | 0 | 0 | -
COC(=O)C1CN(C#N)N(c2ccc(Cl)cc2)C12c1ccccc1-c1ccccc12 (stereo not drawn) | 0 | 0 | 58.0 | 0 | 0 | 42.5
SMILES | TIM10 inh | NALP1 yeast inh | tim10-1 inh | NLRP3 yeast inh | tim23-1 inh | tim10-1 conf
COc1ccc(NP(=O)(Oc2ccccc2OC)Oc2ccccc2OC)cc1 | 0 | 0 | 40.6 | 0 | 0 | 0
CCCC[C@@H](C)C[C@@H](C)C(=O)N(C)[C@@H](CC(C)C)C(=O)N[C@H](C(=O)N(C)[C@H](C(=O)N1C[C@@H](O)C[C@H]1C(=O)N1C(=O)C=C[C@@H]1C)C(C)C)C(C)OC(C)=O (stereo partly drawn) | 0 | - | 0 | 0 | 0 | -
Cc1ccccc1-[n+]1c(-c2ccccc2)cc(-c2ccccc2)cc1-c1ccccc1 | 0 | - | 42.4 | 0 | 0 | 0
Cc1ccc(S(=O)(=O)Cc2ccc(C(=O)N3CCC4(CC3)OCCO4)o2)cc1 | 0 | - | 0 | 0 | 0 | -
O=C(Cn1ncc2c3ccccc3n(Cc3ccc(F)cc3)c2c1=O)N1CCC2(CC1)OCCO2 | 0 | 0 | 0 | 0 | 0 | -
Cc1oc2ccc(OC(=O)N(C)C)cc2c1C(=O)OC(C)C | 0 | 0 | 41.6 | 0 | 0 | 0
